In PubChem BioAssay AID1345085 (National Center for Advancing Translational Sciences (NCATS), 2018):
Inconclusive results are not listed. Values without a mark were called inactive. Activity calls are given as the source filed them. The call rests on the fitted dose curve; in most records, active means well fitted cell-killing curve with a large enough effect; inconclusive means small, poorly fitted or top-dose-only effect, or effect the other way; inactive means no such curve, though single readings can be large or run the other way.

system: HeLa; experiment: Confirmatory qHTS for gynecologic anti-cancer compounds from libraries of approved drugs and bioactive compounds; details: gynecologic cancer cell panel viability, ATPlite luminescence, 48 h; series mostly up to 57.6 µM; further: nearly all actives have a fitted effect of over 55% in size
Outline: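 Seeding 1,000 cells per well preceded overnight (16 h) attachment, after which 48 h drug treatment across 57.5 uM–0.977 nM (11 points) was applied. Remaining cellular ATP, detected by ATPlite luminescence, defined IC50.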
On the % scale 0 is the no-effect control and ±100 the full control effect; potency means the concentration at half of the fitted maximal effect.

Row | SMILES | Potency | activity change, negative = viability loss
1 | COc1ccc(-c2nc3ccc(C4=NNC(=O)CC4C)cc3[nH]2)cc1 (configuration not stated) | 19300 nM (active) | 
2 | Cc1cc(Nc2cc(N3CCN(C)CC3)nc(/C=C/c3ccccc3)n2)n[nH]1 | 1720 nM (active) | 
3 | COc1cccc2c1C(=O)c1c(O)c3c(c(O)c1C2=O)C[C@@](O)(C(=O)CO)C[C@@H]3O[C@H]1C[C@H](N)[C@H](O[C@@H]2CCCCO2)[C@H](C)O1 | 12200 nM (active) | 
4 | CC(C)c1nn(-c2c(Cl)cccc2Cl)c2nc(Cc3ccc(OCCO)cc3)[nH]c(=O)c12 | 122 nM (active) | 
5 | NC1(c2ccc(-c3nc4ccn5c(=O)[nH]nc5c4cc3-c3ccccc3)cc2)CCC1 | inactive | 
6 | CC(=O)c1cnc2ccc(-c3cc(Cl)c(O)c(Cl)c3)nc2c1NC1CCC(CN(C)C)CC1 (configuration not stated) | 99.3 nM (active) | 
7 | COC(C(=O)N1Cc2[nH]nc(NC(=O)c3ccc(N4CCN(C)CC4)cc3)c2C1)c1ccccc1 (configuration not stated) | 243 nM (active) | 
8 | Cc1cnc(Nc2ccc(CN3CCOCC3)cc2)nc1Nc1cccc(S(=O)(=O)NC(C)(C)C)c1 | 2170 nM (active) | 
9 | Cc1cnc(Nc2ccc(F)cc2Cl)nc1-c1c[nH]c(C(=O)NC(CO)c2cccc(Cl)c2)c1 (configuration not stated) | 9680 nM (active) | 
10 | CCc1c2c(nc3ccc(OC(=O)N4CCC(N5CCCCC5)CC4)cc13)-c1cc3c(c(=O)n1C2)COC(=O)[C@]3(O)CC | inactive | 
11 | O=c1[nH]c(=O)n([C@H]2C[C@H](O)[C@@H](CO)O2)cc1F | 2430 nM (active) | 
12 | CCS(=O)(=O)N1CCN(c2ccc(Nc3ncc(C(N)=O)c(NC4CC4)n3)cc2)CC1 | 4850 nM (active) | 
13 | CN[C@@H](C)C(=O)N[C@H]1CN(C(=O)CC(C)C)CC[C@H]2CC[C@@H](C(=O)NC(c3ccccc3)c3ccccc3)N2C1=O | inactive | 
14 | Cc1cc(Nc2nc(N[C@@H](C)c3ccc(F)cc3)c(C#N)cc2F)n[nH]1 | 1090 nM (active) | 
15 | CN1C(=O)C(Cc2c[nH]c3ccccc23)NC1=S (configuration not stated) | inactive | 
16 | Cn1c(=O)c(-c2c(Cl)cccc2Cl)cc2cnc(Nc3cccc(C(=O)O)c3)nc21 | 2430 nM (active) | 
17 | O=c1c(-c2ccc(O)cc2)coc2cc(O)cc(O)c12 | 12200 nM (active) | 
18 | Cn1cc(-c2ccc3ncc(Cc4ccc5ncccc5c4)n3n2)cn1 | inactive | 
19 | Cc1csc(NC(=O)c2sc3nc4c(c(C(F)(F)F)c3c2N)CCC4)n1 | 1930 nM (active) | 

Row | SMILES | Potency | activity change, negative = viability loss
20 | CNC1CCC(N(Cc2cccc(-c3ccncc3)c2)C(=O)c2sc3ccccc3c2Cl)CC1 (configuration not stated) | 27300 nM (active) | 
21 | COc1cc2c(c(OC)c1OC)-c1ccc(OC)c(=O)cc1[C@@H](NC(C)=O)CC2 | 178 nM (active) | 
22 | CCN(CC)CCCC(C)Nc1ccnc2cc(Cl)ccc12 (configuration not stated) | inactive | 
23 | CC(=O)Nc1cccc(-n2c(=O)n(C3CC3)c(=O)c3c(Nc4ccc(I)cc4F)n(C)c(=O)c(C)c32)c1 | inactive | 
24 | C=CC(=O)Nc1cccc(Oc2nc(Nc3ccc(N4CCN(C)CC4)cc3)ncc2Cl)c1 | 6850 nM (active) | 
25 | OCCNC1CCCc2c1[nH]c1ccc(-c3ccccc3)cc21 (configuration not stated) | 1930 nM (active) | 
26 | CC[C@H](Nc1ncnc2nc[nH]c12)c1nc2cccc(F)c2c(=O)n1-c1ccccc1 |  | 0.732% [at 10.7 µM]
27 | O=C1Cc2cc(CCN3CCN(c4nsc5ccccc45)CC3)c(Cl)cc2N1 | inactive | 
28 | COc1cc2c(NC3CCN(C(C)C)CC3)nc(C3CCCCC3)nc2cc1OCCCN1CCCC1 | 15300 nM (active) | 
29 | CCN1CCN(Cc2ccc(-c3cc4c(NC(C)c5ccccc5)ncnc4[nH]3)cc2)CC1 (configuration not stated) | 30600 nM (active) | 
30 | CCN[C@H]1C[C@H](C)S(=O)(=O)c2sc(S(N)(=O)=O)cc21 | inactive | 
31 | Cc1ccc(C(=O)Nc2ccc(Oc3cc4cnn(C)c4cc3-c3cn[nH]c3)c(F)c2)c(=O)n1-c1ccc(F)cc1 | 8630 nM (active) | 
32 | C=CC(=O)Nc1cc2c(Nc3ccc(F)c(Cl)c3)ncnc2cc1OCCCN1CCOCC1 | 27300 nM (active) | 
33 | COc1cc(N2CCC(N(C)C)CC2)ccc1Nc1ncc(Cl)c(Nc2ccccc2P(C)(C)=O)n1 | 1370 nM (active) | 
34 | OCc1ccc(-c2ccc(-c3ccc(CO)s3)o2)s1 | inactive | 
35 | c1nc2nc(Nc3ccc(N4CCOCC4)cc3)nc(NC3CCCCC3)c2[nH]1 | 1880 nM (active) | 
36 | CC(=O)NCC(=O)N1C2CCC1c1cc(Nc3ncc(C(F)(F)F)c(NC4CCC4)n3)ccc12 (configuration not stated) | 1090 nM (active) | 
37 | COc1cccc2c1C(=O)c1c(O)c3c(c(O)c1C2=O)C[C@@](O)(C(=O)CO)C[C@@H]3O[C@H]1C[C@H](N)[C@H](O)[C@H](C)O1 | 6850 nM (active) | 
